Screening data (PubChem BioAssay)
Rows were chosen to be rich in hits. Some 2.4% of all compounds tested hit in one or more screens of this group.
D2 ag-1 – Beta-Arrestin HTS for Positive Allosteric Modulators of the Human D2 Dopamine Receptor: Agonists. D(2) dopamine receptor (Homo sapiens), P14416. AID 624465, 2012. 360,000 compounds, 0.084% hits. DiscoveRx PathHunter D2 beta-arrestin, luminescence, 90 min; 100% = 57 uM dopamine signal. activation, % (test concentration not listed); in the data active = activation above about 40%; inconclusive = between about 15% and that limit
Target sequence (P14416 whole entry, looked up): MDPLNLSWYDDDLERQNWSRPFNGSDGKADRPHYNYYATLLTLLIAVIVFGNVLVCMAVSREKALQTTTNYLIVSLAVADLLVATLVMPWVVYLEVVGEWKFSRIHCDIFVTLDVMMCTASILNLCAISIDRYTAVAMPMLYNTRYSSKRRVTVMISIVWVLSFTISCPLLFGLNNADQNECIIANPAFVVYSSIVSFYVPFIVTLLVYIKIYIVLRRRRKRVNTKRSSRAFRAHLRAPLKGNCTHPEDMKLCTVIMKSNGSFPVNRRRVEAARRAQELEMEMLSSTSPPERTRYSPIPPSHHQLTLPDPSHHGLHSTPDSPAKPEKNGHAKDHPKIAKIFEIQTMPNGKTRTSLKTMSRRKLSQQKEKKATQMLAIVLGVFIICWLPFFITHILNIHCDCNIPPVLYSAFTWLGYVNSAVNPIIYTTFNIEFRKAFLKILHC
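DiscoveRx PathHunter D2 beta-arrestin cells (2,100/well) attached overnight, then compound-stimulated 90 min at 37 C in HBSS/10 mM HEPES/0.1% Tween-20 buffer; beta-galactosidase complementation read by luminescence after 1 h at ambient temperature. Dopamine 57 uM final (EC100) as control.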
D2 ag-2 – HTS Assay for Allosteric Agonists of the Human D2 Dopamine Receptor: Primary Screen for Agonists; D(2) dopamine receptor (Homo sapiens), P14416; HEK293 T-REx D2 cells, calcium flux agonist mode; activation, % at 2 µM; 340,000 compounds, 0.53% hits; AID 485358, 2010;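 active = activation over 3 SD above normal in the single-dose calcium agonist read, cut at about 30% in these data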; also: 0% is about no effect
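Tetracycline-induced HEK293 T-REx cells with force-coupled D2 receptor, plated overnight at 30 C, loaded with no-wash calcium dye. After a 10 s baseline, compound was pin-added and calcium flux read kinetically for 180 s; calcium rises flagged agonists.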
D2 PAM-1 – Beta-Arrestin HTS for Positive Allosteric Modulators of the Human D2 Dopamine Receptor: Potentiators; potentiation, % (test concentration not listed); 360,000 compounds, 0.23% hits; DiscoveRx D2 beta-arrestin cells, luminescence, 90 min; 100% = 57 uM dopamine signal; D(2) dopamine receptor (Homo sapiens), P14416; in the data active = potentiation above about 50%; inconclusive = mostly about 30% to 49%
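PathHunter beta-arrestin assay in DiscoveRx D2 cells. Compounds were added with an EC20 of dopamine (50 nM final) for 90 min at 37 deg C. Luminescence was read 1 h after detection reagent, with 57 uM dopamine as the EC100 control.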
D2 PAM-2 – HTS Assay for Positive Allosteric Modulators of the Human D2 Dopamine Receptor: Primary Screen for Potentiators; HEK293 T-REx D2, calcium flux, EC20 dopamine potentiation; potentiation, % at 10 µM; 340,000 compounds, 0.34% hits;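 active = potentiation over 3 SD above the plate norm, cut at about 30% in these data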; also: 0% is about no effect
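Potentiation of an EC20 dopamine calcium response measured kinetically over 180 s, after a preceding 180 s compound-only read flagging agonists. Cells: inducible Hek293 Trex D2 line, 4000/well, cultured overnight at 30 C before dye loading.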
D2 antagonist – HTS Assay for Allosteric Antagonists of the Human D2 Dopamine Receptor: Primary Screen for Antagonists; D(2) dopamine receptor (Homo sapiens), P14416; HEK293 TREx D2 cells, calcium flux, dopamine EC80; inhibition, % at 10 µM; 340,000 compounds, 2% hits; AID 485344, 2010; in the data active = inhibition above about 30%; inactive = below that, where a call was filed; also: 0% is about no effect
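Tetracycline-induced HEK293 TREx cells expressing D2 receptor forced-coupled to calcium signalling, loaded with no-wash calcium dye. Compounds added and calcium flux read 180 s, then dopamine added at EC80 and read a further 180 s.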
* = called active by the depositor; ? = inconclusive; . = no result given.

SMILES	D2 ag-1	D2 ag-2	D2 PAM-1	D2 PAM-2	D2 antagonist
CC(C)C(C(=O)Nc1ncn[nH]1)N1C(=O)c2ccccc2C1=O (stereo not given)	-1.9	0.4	1.9	30.6*	2.8
Clc1cccc(OCCCCN2CCCCC2)c1	-4.1	0.8	-4.0	-25.2	76.8*
Cc1cccc(SC2CCN(Cc3nc(CC4CC4)no3)CC2)c1	2.6	1.0	4.8	2.3	-14.9
OC(CNCc1ccccc1)c1ccccc1 (stereo not given)	-3.8	0.5	-6.1	-12.3	5.8
FC(F)(F)c1cccc(N2CCN(c3ncnc4c3nc3n4CCCC3)CC2)c1	.	-1.6	.	0.9	.
CC(C)CN=C(NS(=O)(=O)c1ccccc1)C(Cl)(Cl)Cl	10.4	-0.2	77.3*	0.9	-5.8
Cc1oc(-c2cccc(Br)c2)nc1Cn1c(SCc2cccc(F)c2)nc2cccnc21	.	3.6	.	1.7	.
CC12CCC(C(=O)N3CCN(c4ccccc4)CC3)(CC1=O)C2(C)C (stereo not given)	1.9	-0.1	9.0	-7.3	15.9
Clc1ccc(OCCCN2CCCCC2)c(Br)c1	1.6	0.8	-46.4	-20.7	38.0*
O=C(c1ccc([N+](=O)[O-])o1)N1CCN(c2nc3c(Cl)cccc3s2)CC1	10.2	0.1	69.4*	2.5	0.1
Cc1ccc(N2CC(NC(=O)C3CCCC3)CC2=O)cc1C (stereo not given)	.	.	.	13.5	.
O=C(c1cnc(N2CCCCC2)c2ccccc12)N1CCN(c2ccccc2F)CC1	.	.	.	-1.1	.
OC(COc1ccccc1)CN1CCN(Cc2ccc3c(c2)OCO3)CC1 (stereo not given)	1.0	0.9	-6.6	-25.2	35.9*
COc1cccc(N2CCN(c3ncnc4c3[nH]c3ccc(F)cc34)CC2C)c1 (stereo not given)	10.0	3.1	51.9*	-2.3	-1.4
O=C(Cn1c(-c2cccs2)cc2cc(Cl)ccc21)N1CCN(c2ccccc2F)CC1	.	0.0	.	2.8	.
Cc1ccc(-c2nn(-c3cccc(F)c3)cc2CN2CCN(c3ccccn3)CC2)o1	-4.2	7.4	-18.4	-26.0	80.2*
O=[N+]([O-])c1cc(-c2nnc(C34CC5CC(CC(C5)C3)C4)o2)cc([N+](=O)[O-])c1	?	-1.0	145.1*	-1.4	-5.8
CC1=C(C(=O)NCc2ccccc2Cl)C2(CCCCCC2)OC1=O	.	-2.6	.	.	.
Cc1cc(O)c2c(c1)C(=O)c1cc(O)cc(O)c1C2=O	-4.6	.	-3.5	.	.
Cc1cccc(Cc2c(C)nc3nc(SCC(=O)NCc4ccccc4)nn3c2C)c1	.	0.1	.	-3.4	.
O=C(CSc1nccc(=O)[nH]1)Nc1ccc(S(=O)(=O)N2CCOCC2)cc1	-0.7	0.3	-2.1	5.0	31.5*
CCOC(=O)c1ccc(-c2c(-c3cc(OC)c(OC)c(OC)c3)noc2C)cc1F	0.7	-0.3	-13.7	3.3	16.4
Cn1cccc1-c1cc(C(=O)N/N=C/c2ccccc2Cl)[nH]n1	1.2	0.5	-27.5	-24.5	87.6*
CCOC(=O)c1c(NC(=O)c2ccc(S(=O)(=O)N3CCC(C)CC3)cc2)sc2c1CCN(CC)C2	.	0.1	.	-10.5	.
CCN1CCN(C/C(C)=C/c2ccccc2)CC1	0.6	1.4	1.6	-19.4	23.2
SMILES	D2 ag-1	D2 ag-2	D2 PAM-1	D2 PAM-2	D2 antagonist
Cc1ccc(Cn2c3ccccc3c3cnn(CC(=O)N4CCCCCC4)c(=O)c32)cc1	.	-0.2	.	6.9	.
Cc1nc2ccccc2n1CC(O)COC1CCCCC1 (stereo not given)	1.2	0.2	2.9	-13.3	31.6*
CCCC(=NCCc1c(C)[nH]c2ccccc12)C1=C(O)CC(c2ccccc2)CC1=O (stereo not given)	-8.3	24.7	-7.4	-6.1	-7.2
CC(C)Cn1c(=O)c2sccc2n2c(CCCC(=O)NC3CCCCC3)nnc12	.	-0.4	.	-0.8	.
CCOC(=O)CNC(=O)CSc1nnc(-c2ccco2)n1N	-1.5	0.1	-0.1	-6.8	34.3*
COc1cccc(-n2c([S-])c(C(=O)Nc3ccc(C(F)(F)F)cc3)[n+]3ccccc23)c1	.	-0.6	.	-23.5	35.1*
CCCCn1c(SCC(=O)c2ccc(OC)c(OC)c2)nc2cc(S(N)(=O)=O)ccc21	-1.3	0.2	2.4	3.1	14.3
C=C(C)c1cccc(C(C)(C)NC(=O)NC2CCN(Cc3ccccc3)CC2)c1	-5.8	0.3	-25.5	-30.7	89.2*
COCCNc1nc(NCC2CCCCC2)c2sc(-c3ccccc3)cc2n1	?	.	-22.7	.	.
CC1CC1c1ccc(/C=C(\C#N)C(=O)Nc2ccc(Cl)cc2)o1 (stereo not given)	-2.5	-0.4	-35.4	-25.1	75.7*
CCCSc1nnc2n(Cc3ccccc3)c(=O)c3c4c(sc3n12)CCC4	.	.	.	-2.0	.
O=C(O)c1ccc2c(c1)NC(=O)C(N1CCCC1)S2 (stereo not given)	-1.6	0.9	-8.7	-10.6	9.7
CCC(=O)Nc1ccc2c(c1)nc(CCN1CCCCC1)n2C	-7.1	0.6	-16.7	-1.9	-2.8
Cc1cc(C)n2nc(C(=O)Nc3c(C)nn(Cc4ccc(F)cc4)c3C)cc2n1	11.9	0.9	-0.8	-2.2	51.5*
COc1ccc(Br)cc1CNC(=O)c1ccc2nc(C(C)C)oc2c1	.	.	.	-0.3	.
O=C(Nc1cccc(CNCCc2c[nH]c3ccccc23)c1)c1ccccc1Cl	-4.4	21.6	-24.4	-33.9	72.4*
Cn1c(=O)oc2cc(S(=O)(=O)NCCC(=O)NCCc3ccc(Cl)cc3)ccc21	0.5	-0.1	-25.2	-11.8	59.1*
COc1cccc(/C=N/Nc2ccc(S(=O)(=O)O)cc2)c1O	-0.2	.	7.9	.	.
Cc1ccccc1/C(N)=N/OC(=O)c1cccs1	?	.	138.6*	.	.
CCCN1CCN(CCCNC(=O)c2cc3c(=O)[nH]c4ccc(C)cc4c3s2)CC1	-2.5	-1.3	-9.6	-6.5	42.6*
CCOC(=O)c1sc(NC(=O)Nc2ccc(Cl)cc2)cc1C	4.3	.	2.2	2.5	38.0*
COc1cc(C(=O)NC2CCN(Cc3ccccc3)CC2)cc(Cl)c1OC	-0.9	-0.3	-25.7	-24.0	88.9*
CN(CCC1CCOCC1)C(=O)c1cc(COc2c(F)cccc2F)on1	2.1	0.7	2.9	1.5	30.5*
C=CCN1C(c2ccc(OCC)cc2)=CS/C1=C(\C#N)c1nnc2n1CCCCC2	5.2	0.5	8.6	45.3*	11.5
O=C1CN(C(=O)COC(=O)c2ccc([N+](=O)[O-])s2)c2ccccc2N1	?	.	68.8*	.	.
